TDP1 cell noCPT = qHTS for Inhibitors of human tyrosyl-DNA phosphodiesterase 1 (TDP1): qHTS in cells in absence of CPT | Potency, µM (doses to about 46.2 µM), inactives show at the highest dose activity change, negative = growth inhibition, usual class: inhibitors | 420,000 tested, 15% active | DT40 Tdp1-/- hTDP1 cells, no CPT, ATP luminescence, 48 h; note: potency is the fitted concentration of half-maximal effect; nearly all actives have a fitted effect of over 55% in size
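DT40 Tdp1-/-;hTDP1 cells, no CPT (DMSO vehicle only), 400 cells/well; compounds pin-transferred; ≥48 hr, 37 °C; CellTiter-Glo 30 min RT dark, luminescence read.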
IL-1B inflam inh = qHTS for Inhibitors of Inflammasome Signaling: IL-1-beta AlphaLISA Primary Screen; 360,000 tested, 4.7% active; activity change, % at 57.5 µM; THP-1 LPS/ATP IL-1B secretion, AlphaLISA, 16 h; active compounds read low; in the data active = activity change below about -50%; inconclusive = mostly about -30% to -49%
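Secreted IL-1B measured by AlphaLISA bead assay after 16 h compound exposure of THP-1 cells; compounds (final up to 57.5 uM) added 1 h before LPS (250 ng/mL) and ATP (1.25 mM) stimulation; lower signal means less secretion.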
TDP1 cell CPT = qHTS for Inhibitors of human tyrosyl-DNA phosphodiesterase 1 (TDP1): qHTS in cells in presence of CPT | chicken DT40 Tdp1-/-;hTDP1 cells + 20 nM CPT, ATP luminescence, 48 h | Potency, µM (titrated, usually from 46.2 µM), without a hit: top-dose activity change, negative = growth inhibition, usual class: inhibitors | 420,000 tested, 12% active; note: potency is the fitted concentration of half-maximal effect; nearly all actives have a fitted effect of over 55% in size
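Chicken DT40 Tdp1-/- cells stably complemented with human TDP1 were seeded at 400 cells/well in medium containing 20 nM camptothecin, exposed to pin-transferred compounds, and grown at 37 °C for at least 48 hr. Viability was read as ATP luminescence.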
HT1080NT lethal = qHTS for induction of synthetic lethality in tumor cells producing 2HG: qHTS for the HT-1080-NT fibrosarcoma cell line; HT-1080-NT fibrosarcoma viability, CellTiter-Glo ATP luminescence, 48 h; Potency, µM (highest dose often 46.1 µM), for the others: top-dose activity, negative = less viability, actives largely listed as cytotoxic; 360,000 tested, 1.6% active; AID 686970, 2013;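 note: NT is the 2HG producing partner of a matched IDH1 knockdown line; potency is the fitted concentration of half-maximal effect; 0% = DMSO-treated cells and -100% = media-only wells without cells; nearly all actives have a fitted effect of over 55% in size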
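Luminescent CellTiter-Glo readout after 48 hours of compound exposure at 37 degrees C defined viability of HT-1080-NT cells. Activity was normalized to DMSO wells and cell-free media wells; concentration-response curves were fitted and assigned curve classes.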
HT1080 IDH1KD tx = qHTS for induction of synthetic lethality in tumor cells producing 2HG: qHTS for the HT-1080-IDH1KD cell line; HT-1080 IDH1 knockdown viability, ATP luminescence, 48 h; Potency, µM (series often up to 46.1 µM), for the others: top-dose activity, negative = toxicity, hits mostly cytotoxic; 360,000 tested, 2% active; AID 686971, 2013;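 note: potency is the fitted concentration of half-maximal effect; 0% = DMSO wells and -100% = cell-free medium wells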
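Assay cells: HT-1080 with IDH1 knockdown, 750 per well, RPMI/5% FBS. Exposure: 48 h at 37 °C following 2 h pre-incubation. Read: CellTiter-Glo luminescence; fitted concentration-response, curve class assigned.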
An asterisk follows results filed as active; i = inactive; ? = inconclusive; . = no result shown; [ ] = dose if it differs, or a comment. Most compounds without a hit are left out; they make up all but 19% or so of the library. Unless noted, calls come from the whole dose curve; as a rule, active = well fitted curve in the direction sought with a large enough effect; inconclusive = small, poorly fitted or top-dose-only effect, or another doubt; inactive = no such curve, though single readings can be large; an effect the other way counts as inactive or inconclusive. Unless noted, % is set by controls: 0 for no effect and ±100 for the full control effect.

SMILES	TDP1 cell noCPT	IL-1B inflam inh	TDP1 cell CPT	HT1080NT lethal	HT1080 IDH1KD tx
CC(=O)c1ccc(S(=O)(=O)N(C)C(C)CCc2ccco2)cc1 (stereo unspecified)	-18%	0	?	6%	12%
O=C(Cc1cccs1)N/N=C\c1ccc([N+](=O)[O-])s1	21µM*	7	8.2µM*	?	-28%
CC(C)n1cnc2c(NCc3ccccc3)cc(N[C@H](C)CO)cc21	4.6µM*	110	2.3µM*	23µM*	23µM*
Cc1nn(C(C)C(=O)NCCN2CCCC2)c(=O)c2c1sc1ccccc12 (stereo unspecified)	5%	11	-11%	-1%	17%
Cc1cccc(-c2cnc(C)nc2C2CCCN(C(=O)c3cccc(Cn4cccn4)c3)C2)c1 (stereo unspecified)	?	.	3.3µM*	.	.
CCOC(=O)C(C(=O)OCC)C(c1ccccc1)N1CCN(c2ccccc2)CC1 (stereo unspecified)	21µM*	-16	?	2%	-2%
COc1c(C)cc(S(=O)(=O)NCCN2CCOCC2)c(C)c1C	-4%	21	22%	14%	6%
C#CCOc1ccc(Br)cc1/C=N/O	?	-2	-28%	-12%	-3%
COc1ccc2nc(SCC(=O)NCc3ccc(OC)c(OC)c3)[nH]c2c1	-27%	13	-12%	15%	10%
COc1cccc(CNC(=O)CN2C(=O)N(c3cccc(Cl)c3)S(=O)(=O)c3ccccc32)c1OC	-25%	.	?	.	.
N/C(=N\c1nc2ccccc2o1)NC(=O)c1ccccc1	?	45	?	-4%	-25%
Cc1cccc(-c2nc3c(cnn3-c3ccccc3)c(=O)n2-c2ccc(Br)cc2)c1	18µM*	.	?	.	.
Cc1[nH]n(C(N)=S)c(=O)c1N=Nc1cc(-c2ccc(Br)cc2)[nH]n1	2.9µM*	6	3.3µM*	6%	-15%
COc1ccc(C(=O)NCC(=O)N/N=C(\C)c2ccco2)cc1OC	-1%	11	4%	5%	1%
COc1ccc(-c2oc3ncn4nc(COc5ccccc5C)nc4c3c2-c2ccc(OC)cc2)cc1	2%	.	2%	.	.
CCNC(=O)C1(C)CCCN1Cc1c(F)cccc1F (stereo unspecified)	16µM*	0	?	?	28%
O=C(C[n+]1ccc2ccccc2c1)c1cccc2ccccc12	8.2µM*	?	13µM*	?	?
C/C=C(\C)C(=O)NCCN1C2=NC[C@@H](Cc3ccccc3)N2C[C@@H]1Cc1ccc(OC)cc1	-30%	-10	-26%	3%	2%
CN(C)S(=O)(=O)N1CCC(Oc2cccc(C(=O)N3CCCCCCC3)c2)CC1	?	-7	?	-2%	0%
COc1cc2nc(NCC3CCCO3)n3nc(-c4cccnc4)nc3c2cc1OC (stereo unspecified)	21µM*	-20	9.2µM*	9%	10%
O=C(Oc1ccccc1/C=C\C(=O)c1cc2ccccc2o1)c1cccc(F)c1	21µM*	-68*	5.2µM*	?	-29%
COc1cc(C(=O)COC(=O)c2ccc3c(c2)OCCO3)cc(OC)c1OC	?	-12	15µM*	?	?
Cc1ccc2[nH]c(=O)c(-c3noc(CC(C)C)n3)cc2c1	-42%	0	?	15%	8%
COc1ccc(CC(=O)N2CCN(c3ccc(F)cc3)CC2)cc1	?	19	-29%	22%	29%
Cc1ccc(O)c(Cn2nnc3ccccc32)c1	-28%	37	?	1%	2%
SMILES	TDP1 cell noCPT	IL-1B inflam inh	TDP1 cell CPT	HT1080NT lethal	HT1080 IDH1KD tx
CCc1nc(NCc2ccccn2)c2oc3ccccc3c2n1	15µM*	-68*	15µM*	-22%	-12%
CC1CCc2sc3ncn4nc(C(=O)NCc5ccco5)nc4c3c2C1 (stereo unspecified)	?	6	?	12%	23%
CCOc1ccccc1C(=O)N1CCN(C(c2ccccc2)c2ccccc2)CC1	?	-83*	?	0%	0%
COc1cccc(S(=O)(=O)NCc2ccc3c(c2)OCO3)c1	-18%	-6	-22%	3%	-2%
COc1cc(/C=C/C(=O)c2ccc3c(c2)OCO3)cc(OC)c1OC	12µM*	-97*	?	?	?
C/C(=N\NS(=O)(=O)c1ccc(C)cc1)c1ccc(C)s1	4%	6	-4%	-7%	-4%
CC(=O)Nc1cc(-c2cccc(C(=O)NCCO)c2)cn2c(-c3ccc(F)cc3)cnc12	21µM*	-21	15µM*	?	-26%
CCN(c1ccccc1)S(=O)(=O)c1ccc2ccccc2c1	-19%	7	-4%	-6%	3%
COc1ccc(-c2c(-c3cc(OC)cc(OC)c3)n(C)c3ccc(-c4cnc(N)nc4)cc23)cc1	?	-8	-26%	0%	4%
O=C(N/N=C(\Cc1ncc[nH]1)c1ccccc1)c1ccncc1	4.6µM*	59	4.6µM*	-27%	4.1µM*
CCc1nc2c(OCCn3cccc3)cccn2c1N(C)C(=O)c1ccc(C)cc1	-26%	7	?	15%	6%
COc1ccc(-c2oc3ccccc3c(=O)c2OC(C)=O)cc1	16µM*	19	23µM*	?	?
Cc1ccc2nc(-c3ccc(NC(=O)CN(c4ccccc4C)S(C)(=O)=O)cc3)sc2c1	15µM*	-28	21µM*	-5%	-22%
O=C(Nc1ccccc1)c1ccc(-c2ccc([N+](=O)[O-])cc2)o1	?	-64*	-24%	-7%	1%
CC(=O)Nc1cccc(/C(C)=N/N2C(C)CCCC2C)c1 (stereo unspecified)	-17%	27	0%	2%	0%
COc1ccccc1CNC(=S)Nc1ccc(F)cc1	5.2µM*	10	3%	7%	6%
Cc1cc(Br)cc(/C=N/NC(=O)c2ccc3c(c2)OCO3)c1O	23µM*	69	18µM*	?	16µM*
O=C(CCc1ccccc1)Nc1ccc(Cl)cn1	3.3µM*	0	5.8µM*	5.8µM*	2.9µM*
